In PubChem BioAssay one finds composite z-score, z-score and composite Z-score data, which are given here for nine molecules.

Structures are written as SMILES. Active and inactive are the calls of the source.

The subject of assay [1] is Human papillomavirus type 1a protein E7 (residues 44-93). Briefly: HPV1a E7 fragment binders on microarrays, primary screen, biochemical, small-molecule microarray, residues 44-93, 635 nm fluorescence (AID 1108).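 Note: E7 fragment applied at 1 µg/mL in TBST for 1 h at 4 C; score combines spot fluorescence with its signal to noise ratio.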 Conditions: small-molecule microarray binding, fluorescence 635 nm; higher = more signal.
The nature of assay [2]: modulators of HCV replicon luciferase signal, primary screen, HCV replication inhibitor project, Huh7 cells, luciferase reporter (AID 1109).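 Note: huh7 hepatoma cells harbouring a luciferase neomycin HCV replicon reporter; luciferase luminescence as measure of HCV replicon replication; test concentration not given here.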 Conditions: 48 h, higher = more signal.
The target of assay [3] is Left-right determination factor 2 (Homo sapiens) (UniProt O00292). As to the kind of experiment: LEFTY2 binders on small-molecule microarrays, primary screen, biochemical, small-molecule microarray, 635 nm fluorescence scan (AID 1110). Conditions: LEFTY2 binding, higher = more signal.
Sequence of Left-right determination factor 2 (Homo sapiens) (O00292 whole entry, looked up): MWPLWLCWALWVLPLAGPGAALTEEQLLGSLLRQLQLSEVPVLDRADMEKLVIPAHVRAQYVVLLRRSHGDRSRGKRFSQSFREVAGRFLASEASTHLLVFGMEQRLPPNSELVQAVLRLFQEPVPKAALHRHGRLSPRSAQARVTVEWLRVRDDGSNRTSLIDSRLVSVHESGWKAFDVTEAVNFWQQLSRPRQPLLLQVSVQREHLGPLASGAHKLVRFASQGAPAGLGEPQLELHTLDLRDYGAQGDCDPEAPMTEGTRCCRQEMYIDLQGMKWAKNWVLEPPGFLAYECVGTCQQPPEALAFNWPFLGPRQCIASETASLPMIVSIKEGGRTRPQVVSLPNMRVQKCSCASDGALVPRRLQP
The target of assay [4] is Calmodulin-1 (Homo sapiens) (UniProt P0DP23). Briefly: CALM1 binders on microarrays, EGTA buffer, profiling panel, biochemical, small-molecule microarray, Cy5-labelled CALM1 (AID 1111).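 Note: labelled calmodulin applied in Tris saline Tween buffer holding calcium plus EGTA and DTT.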 The following applies: Cy5-CALM1 binding fluorescence, higher = more signal.
Assay [5] shares this target. As to the kind of experiment: calcium-bound CALM1 binders on microarrays, profiling panel, artefact control for SMM control-protein annotation, biochemical, small-molecule microarray, Cy5-labelled CALM1, plus calcium (AID 1112).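 Note: score merges spot fluorescence with signal to noise from triplicate slides.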 Conditions: Cy5-CALM1 binding fluorescence, higher = more signal.
Assay [6] can be described thus: small-molecule microarray binders of probe aWnt5a, primary screen, biochemical, biotinylated probe, 635/667 nm fluorescence (AID 1113).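 Note: score merges 667 nm fluorescence intensity with signal-to-noise per printed feature.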 The following applies: higher = more signal.
The nature of assay [7]: small-molecule microarray binders of probe aShh, primary screen, biochemical, biotinylated probe, 635/667 nm fluorescence (AID 1114).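 Note: probe is biotin-labelled aShh protein from a stem cell growth factor screen; measures binding of labelled protein to compounds printed on the slide; score merges feature fluorescence at 667 nm with signal-to-noise.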 The following applies: higher = more signal.
Assay [8] in a line: small-molecule microarray binders of probe aNog, primary screen, biochemical, biotinylated probe, 635/667 nm fluorescence (AID 1115).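 Note: probe is biotinylated aNog protein used at 0.15 µg/mL for 1 h at 4 C; z-score combines 667 nm fluorescence of each spot with its signal to noise.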 The following applies: higher = more signal.
Assay [9] has as its target Torsin-1A-interacting protein 1 (Homo sapiens) (UniProt Q5JTV8). Briefly: LAP1 binders from COS7 cell lysate, primary screen, small-molecule microarray, 635/667 nm fluorescence (AID 1116). The following applies: COS7-hLAP1 lysate binding, 635 nm fluorescence, higher = more signal.
Assay [10] addresses Alpha-bungarotoxin (Bungarus multicinctus) (UniProt P60615). As to the kind of experiment: alpha-bungarotoxin binders on microarray, profiling panel, artefact control for SMM control protein annotation, biochemical, small-molecule microarray, Alexa647 label, 635/667 nm fluorescence (AID 1117). Conditions: alpha-BTX-A647 binding fluorescence, higher = more signal.
A further assay has as its target Albumin (Bos taurus) (UniProt P02769). Briefly: bovine serum albumin binders on microarray, profiling panel, artefact control for SMM control protein annotation, biochemical, small-molecule microarray, Alexa647 label, 635/667 nm fluorescence (AID 1118).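 Note: score merges 667 nm emission intensity and signal-to-noise per printed compound spot.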 The following applies: BSA-A647 binding, fluorescence 635 nm, higher = more signal.
Assay [11] is described as follows: small-molecule microarray binders of probe aXIP, primary screen, biochemical, NeuroSMM set, 635/667 nm fluorescence (AID 1119).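 Note: probe is the protein aXip251-270 applied at 1 µg/mL to compound-printed slides; binding of probe to printed compounds measured as 667 nm fluorescence plus signal to noise.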 Conditions: higher = more signal, called active from +8 up or from −8 down.
A short description of assay [12]: small-molecule binders of probe aNOTCH3, primary screen, biochemical, small-molecule microarray, 635/667 nm fluorescence (AID 1120).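 Note: probe is a biotin-tagged antibody raised against NOTCH3 rather than NOTCH3 protein; score merges spot fluorescence near 667 nm with spot signal to noise.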 Conditions: higher = more signal.
Assay [13] in a line: small-molecule binders of probe aNOTCH2, primary screen, biochemical, small-molecule microarray, 635/667 nm fluorescence (AID 1121).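 Note: score merges feature fluorescence read at 667 nm with its signal to noise.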 The following applies: higher = more signal.
For assay [14], the target named is Carbonic anhydrase 2 (Homo sapiens) (UniProt P00918). Briefly: CAII small-molecule binders, profiling panel, biochemical, small-molecule microarray, Alexa647-labelled CAII (AID 1122). The following applies: CAII-A647 binding fluorescence, higher = more signal.
The nature of assay [15]: COS7 lysate on small-molecule microarray, probe aHis, 635 nm (AID 1123).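 Note: z-score combines 667nm fluorescence intensity with signal-to-noise per printed compound spot.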 The following applies: COS7 cell lysate, fluorescence, higher = more signal.
Assay [16] is described as follows: compound binding in COS7 lysate, probe aLAP1, primary screen, cell lysate, small-molecule microarray (AID 1124).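 Note: lysate comes from COS7 cells expressing LAP1 and is applied at 0.3 µg/mL; score merges spot fluorescence near 667 nm with signal-to-noise over triplicate slides.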 The following applies: probe aLAP1, fluorescence, higher = more signal.
The subject of another assay is Sam68 (KHDRBS1). As to the kind of experiment: Sam68 small-molecule binders, primary screen, biochemical, small-molecule microarray, 635 nm fluorescence (AID 1125).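 Note: score merges 667 nm channel intensity with signal to noise over triplicate slides.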 Conditions: small-molecule microarray binding, higher = more signal.
Assay [17] concerns Chordin-like protein 2 (CHRDL2). Briefly: CHRDL2 small-molecule binders, primary screen, biochemical, small-molecule microarray, 635 nm fluorescence (AID 1126).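 Note: printed compound slides probed with Chrdl2 protein at 4 µg/mL for 1 h at 4 C; score merges 667 nm emission intensity with signal to noise over three replicate slides.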 The following applies: small-molecule microarray binding, fluorescence 635 nm; higher = more signal.
The target in assay [18] is Concanavalin-A (Canavalia ensiformis) (UniProt P02866). Briefly: ConA small-molecule binders, primary screen, artefact control for SMM control protein annotation, biochemical, small-molecule microarray, Alexa647 label, 635 nm (AID 1127).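 Note: z combines 667 nm emission intensity with signal-to-noise across three replicate slides.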 The following applies: ConA-A647 binding fluorescence, higher = more signal.
Sequence of Concanavalin-A (Canavalia ensiformis) (P02866 whole entry, looked up): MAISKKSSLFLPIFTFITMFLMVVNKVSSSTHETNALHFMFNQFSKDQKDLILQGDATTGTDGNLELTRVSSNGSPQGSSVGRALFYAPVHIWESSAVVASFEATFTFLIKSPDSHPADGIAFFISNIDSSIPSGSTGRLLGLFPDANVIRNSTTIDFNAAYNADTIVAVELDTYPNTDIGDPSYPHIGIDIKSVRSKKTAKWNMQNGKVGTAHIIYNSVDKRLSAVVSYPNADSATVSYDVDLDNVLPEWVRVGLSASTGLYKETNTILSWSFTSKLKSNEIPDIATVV

Sequence of Albumin (Bos taurus) (P02769 whole entry, looked up): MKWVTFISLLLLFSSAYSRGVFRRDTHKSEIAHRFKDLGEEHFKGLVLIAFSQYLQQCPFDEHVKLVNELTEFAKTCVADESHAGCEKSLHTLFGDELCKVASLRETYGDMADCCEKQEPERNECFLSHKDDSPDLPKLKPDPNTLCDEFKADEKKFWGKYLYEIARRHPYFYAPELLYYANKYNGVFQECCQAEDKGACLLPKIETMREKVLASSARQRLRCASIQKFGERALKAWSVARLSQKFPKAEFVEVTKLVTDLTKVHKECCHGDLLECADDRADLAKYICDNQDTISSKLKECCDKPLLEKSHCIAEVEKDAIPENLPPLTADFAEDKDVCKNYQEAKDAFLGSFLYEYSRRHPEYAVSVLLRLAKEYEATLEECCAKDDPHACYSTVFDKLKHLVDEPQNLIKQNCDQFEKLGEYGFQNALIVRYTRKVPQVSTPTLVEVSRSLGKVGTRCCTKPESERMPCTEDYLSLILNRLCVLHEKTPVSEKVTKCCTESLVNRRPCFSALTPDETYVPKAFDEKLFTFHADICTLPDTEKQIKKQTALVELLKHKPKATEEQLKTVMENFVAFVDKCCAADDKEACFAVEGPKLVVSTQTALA
Sequence of Torsin-1A-interacting protein 1 (Homo sapiens) (Q5JTV8 whole entry, looked up): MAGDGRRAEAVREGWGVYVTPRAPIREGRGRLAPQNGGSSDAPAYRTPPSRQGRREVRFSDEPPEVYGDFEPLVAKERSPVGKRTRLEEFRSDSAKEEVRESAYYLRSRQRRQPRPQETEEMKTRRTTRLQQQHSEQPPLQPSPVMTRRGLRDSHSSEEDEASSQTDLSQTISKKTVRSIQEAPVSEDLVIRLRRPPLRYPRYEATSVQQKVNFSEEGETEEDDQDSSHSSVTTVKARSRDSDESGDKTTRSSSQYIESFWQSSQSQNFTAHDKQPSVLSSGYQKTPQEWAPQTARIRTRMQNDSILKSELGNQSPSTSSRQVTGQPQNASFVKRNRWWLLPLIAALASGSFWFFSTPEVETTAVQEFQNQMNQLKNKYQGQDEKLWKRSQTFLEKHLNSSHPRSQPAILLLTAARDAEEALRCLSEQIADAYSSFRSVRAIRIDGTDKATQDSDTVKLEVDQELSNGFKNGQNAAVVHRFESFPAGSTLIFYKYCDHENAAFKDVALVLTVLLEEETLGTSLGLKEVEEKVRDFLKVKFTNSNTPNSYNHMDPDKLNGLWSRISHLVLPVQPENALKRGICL
Sequence of Alpha-bungarotoxin (Bungarus multicinctus) (P60615 whole entry, looked up): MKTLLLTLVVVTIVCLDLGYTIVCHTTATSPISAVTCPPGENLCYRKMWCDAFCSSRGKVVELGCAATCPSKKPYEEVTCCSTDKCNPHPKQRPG

In the case of `COc1ccc([Si](C)(C)[C@H]2[C@H](CCO)O[C@@]3(C(=O)N(Cc4ccccc4)c4ccc(N5CCOC5=O)cc43)[C@@H]2C)cc1`, the composite z-score was 0.27 in assay [1]; 0.28 in assay [3]; 0.284 in assay [4]; 0.299 in assay [5]; -0.0239 in [6]; 0.0062 in [7]. Further, the composite z-score in assay [8] is 0.325; in assay [9], 0.673; in assay [10] it was 0.0997; with Albumin (Bos taurus), 0.711; in [12], 0.0311; in assay [13], -0.149. Moreover, the composite z-score in assay [14] is 0.299; in assay [15], 0.644; in assay [16], -0.174; with Sam68 (KHDRBS1), 0.832; in [17], 0.524; in assay [18], 1.15. Also, in assay [2], the z-score is -4.13. For the same molecule, the composite Z-score in assay [11] was -0.326 (inactive).
On to `COc1ccc(C(O)C2C=CC3C(=O)N(c4ccccc4)C(=O)C3N2Nc2ccccc2F)cc1` (stereo not given), for which the composite z-score in [1] is 0.726; in assay [3], -0.591; in assay [4] it was 0.528; in assay [5], 0.062; in [6], -0.0991; in assay [7], 0.0062. Moreover, the composite z-score was found to be 0.853 in assay [8]; 0.982 in assay [9]; 1.01 in assay [10]; 0.894 in the assay with Albumin (Bos taurus); 0.154 in assay [12]; 0.12 in assay [13]. Moreover, the composite z-score in [14] is 0.399; in [15], 1.69; in assay [16], 1.14; in the assay with Sam68 (KHDRBS1), 1.2; in assay [17] it was -0.798; in [18], 0.515. Also, the z-score in [2] was -0.139. Besides, the composite Z-score in assay [11] is 0.319 (inactive).
In the case of `CCCNC(=O)[C@@]1(Sc2ccc(C)cc2)CC(=O)N(C(C)C)[C@@H]1c1ccc(CO)cc1I`, the composite z-score is -0.593 in assay [1]; -1.7 in [3]; 1.31 in assay [4]; 0.944 in assay [5]; -0.178 in [6]; -0.0553 in assay [7]. Besides, the composite z-score was 0.909 in assay [8]; 0.669 in assay [9]; -0.432 in assay [10]; -0.249 with Albumin (Bos taurus); -0.219 in [12]; -0.163 in assay [13]. Moreover, the composite z-score is 0.771 in assay [14]; 1.22 in assay [15]; 0.846 in [16]; 0.58 with Sam68 (KHDRBS1); -2.46 in assay [17]; -0.818 in [18]. This molecule also had a z-score in assay [2] of -2.03. Besides, the composite Z-score in assay [11] is 0.292 (inactive).
On to `COCCOC(=O)N1C(=O)[C@@]2(c3cc(C#CCNC(N)=O)ccc31)[C@H](c1ccc(O)cc1)N1[C@H](c3ccccc3)[C@H](c3ccccc3)OC(=O)[C@H]1[C@@H]2C(=O)N1CCN(c2ncccn2)CC1`, for which the composite z-score is 0.855 in assay [1]; 0.315 in [3]; 2.03 in assay [4]; 0.762 in [5]; -0.219 in assay [6]; 1.78 in [7]. The composite z-score in [8] is -0.48; in [9], 1.82; in assay [10] it was 1.52; with Albumin (Bos taurus), 0.678; in assay [12], 0.344; in assay [13], -0.175. The composite z-score in assay [14] is 0.506; in assay [15], 2.41; in assay [16], 0.566; with Sam68 (KHDRBS1), 1.27; in [17] it was 0.279; in assay [18], 1.1. In addition, the z-score in [2] was -1.3. Moreover, the composite Z-score in assay [11] is 0.529 (inactive).
`C=CCC(OC(C)=O)[C@@H]1[C@@H](N(Cc2cccc3ccccc23)C(=O)c2cccc3ccccc23)c2cc(OCCCO)ccc2N1C(=O)c1ccc2ccccc2c1` (stereo not given in full): the composite z-score is 0.475 in assay [1]; 0.156 in assay [3]; -0.0677 in assay [4]; 0.476 in [5]; -0.0748 in assay [6]; 0.0494 in [7]. The composite z-score is 0.185 in assay [8]; 0.184 in assay [9]; 0.0426 in [10]; 0.0949 in the assay with Albumin (Bos taurus); 0.0676 in assay [12]; -0.0883 in assay [13]. Further, the composite z-score in assay [14] is 0.206; in assay [15], -0.203; in [16] it was -0.225; in the assay on Sam68 (KHDRBS1), -0.047; in assay [17], 0.0526; in [18], -0.0264. Also, the z-score in assay [2] was -0.351. For the same molecule, the composite Z-score in assay [11] was 0.128 (inactive).
Regarding `C=CCNC(=O)[C@H]1[C@@H]2C(=O)O[C@@H](c3ccccc3)[C@@H](c3ccccc3)N2[C@@H](c2ccc(O)cc2)[C@]12C(=O)N(C(=O)OCCOC)c1ccc(C#CCC(C(=O)OC)C(=O)OC)cc12`, the composite z-score in assay [1] is 1.07; in assay [3] it was 0.798; in assay [4], 1.5; in assay [5], 0.475; in [6], -0.147; in assay [7], -0.154. In addition, the composite z-score in assay [8] was 0.0213; in [9], 1.48; in [10] it was 0.201; in the assay with Albumin (Bos taurus) it was 0.675; in assay [12] it was 0.0904; in [13], -0.154. For the same molecule, the composite z-score in [14] is 0.378; in [15], 2.05; in assay [16], 0.775; in the assay with Sam68 (KHDRBS1) it was 1.3; in [17], 0.822; in [18] it was 0.96. This molecule had a z-score in assay [2] of -1.53. The composite Z-score in assay [11] was 1.04 (inactive).
Turning to `CCCCNC(=O)c1ccc(C#C[Si](C(C)C)(C(C)C)C(C)C)c(OC(C)=O)c1`, the composite z-score is 1.09 in assay [1]; 0.785 in [3]; 0.367 in [4]; -0.48 in assay [5]; -0.0977 in [6]; -0.2 in [7]. The composite z-score in assay [8] was -0.216; in assay [9], 0.15; in assay [10], 2.24; with Albumin (Bos taurus), -0.154; in assay [12], 0.089; in assay [13], -0.117. Further, the composite z-score was 0.925 in [14]; 0.1 in [15]; -0.18 in assay [16]; 0.823 in the assay on Sam68 (KHDRBS1); 1.33 in assay [17]; 0.94 in [18]. Further, the z-score in assay [2] is -1.13. In addition, the composite Z-score in [11] is 0.168 (inactive).
Turning to `COc1ccc(C(=O)Nc2cccc(CN3C(=O)[C@]4(O[C@H](CCn5cc([C@H](O)c6ccccc6)nn5)[C@@H]([Si](C)(C)c5ccc(OC)cc5)[C@@H]4C)c4ccccc43)c2)cc1`, the composite z-score was 1.38 in assay [1]; 0.126 in assay [3]; -0.0002 in assay [4]; -0.614 in assay [5]; -0.13 in assay [6]; -0.0793 in assay [7]. Besides, the composite z-score in assay [8] was 0.189; in [9], 0.361; in [10] it was 1.09; with Albumin (Bos taurus), -0.215; in [12] it was 0.0916; in [13], -0.0986. For the same molecule, the composite z-score in assay [14] was 0.169; in assay [15], 0.18; in assay [16], -0.206; in the assay with Sam68 (KHDRBS1) it was 0.962; in [17] it was 0.153; in [18] it was 0.587. The z-score in [2] was -5.19. Moreover, the composite Z-score in assay [11] was -0.213 (inactive).
As to `Cc1ccc([C@H]2C(C(=O)O)=C[C@@H](C(C)(C)C)N2S(=O)(=O)c2ccc(C)cc2)cc1`, the composite z-score in assay [1] came to 1.41; in assay [3], 0.326; in assay [4], 1.94; in [5], 0.516; in [6] it was 0.058; in assay [7] it was 0.348. For the same molecule, the composite z-score came out at 1.34 in assay [8]; 1.4 in [9]; 1.43 in assay [10]; 0.966 with Albumin (Bos taurus); 0.305 in assay [12]; 0.0746 in assay [13]. In addition, the composite z-score in assay [14] is 0.531; in [15], 1.99; in assay [16], 0.868; in the assay with Sam68 (KHDRBS1), 1.31; in assay [17], -0.202; in [18], 1.21. The z-score in assay [2] came out at 0.0372. Also, in assay [11], the composite Z-score is 0.0172 (inactive).
